# Assay results published in PubChem BioAssay.
# Several values for one entry are separate records, joined by “and”; a condition that tells them apart may be missing. Equal entries are not always repeated. Records with an inconclusive call do not appear. Activity calls are given as the source filed them. Unless noted, cut-off not given; nearly all actives show AC50 up to about 30 µM.
# Columns and labels:
# [1] = viability loss in pontine glioma line – cell-based, JHH-DIPG-1, MIPE4.0, CellTiter-Glo, qHTS, dose response (AID 1347062; cut-off not given, nearly all actives have AC50 up to about 27 µM;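 on AC50: cells exposed to compound for two days before readout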); conditions: JHH-DIPG-1 viability, CellTiter-Glo ATP luminescence
# [2] = viability loss in pontine glioma line – cell-based, SU-DIPG-IV, MIPE4.0, CellTiter-Glo, qHTS, dose response (AID 1347063); conditions: CellTiter-Glo ATP luminescence;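 further: compound exposure lasted 48 hours before the viability readout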
# [3] = growth inhibition of DIPG cells – cell-based, MIPE4.0 library, CellTiter-Glo luminescence, qHTS (AID 1347066); conditions: SU-DIPG-VI viability, CellTiter-Glo ATP luminescence;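 further: cells exposed to compound for 48 hours before readout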
# [4] = JHH-DIPG-1 glioma cell viability, MIPE5.0 library, CellTiter-Glo luminescence, qHTS (AID 1347067; cut-off not given, nearly all actives have AC50 up to about 26 µM;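 further: cells exposed to compound for 48 hours before readout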); conditions: JHH-DIPG-1 glioma viability, CellTiter-Glo ATP luminescence
# [5] = growth inhibition of DIPG cells – cell-based, MIPE5.0 library, qHTS (AID 1347068; cut-off not given, nearly all actives have IC50 up to about 30 µM;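 on IC50: cells exposed to compound for 48 hours before viability readout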); conditions: SU-DIPG-XXV viability
# [6] = viability loss in pontine glioma line – cell-based, SU-DIPG-XIII, MIPE5.0, CellTiter-Glo, qHTS, dose response (AID 1347064; cut-off not given, nearly all actives have AC50 up to about 23 µM;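 on AC50: cells exposed to compound for 48 hours before the viability read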); conditions: CellTiter-Glo ATP luminescence
# [7] = viability loss in pontine glioma line – cell-based, SU-DIPG-XXV, MIPE5.0, CellTiter-Glo, qHTS, dose response (AID 1347065; cut-off not given, nearly all actives have AC50 up to about 26 µM;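 further: cells exposed to compound for 48 hours before ATP readout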); conditions: CellTiter-Glo ATP luminescence
# [8] = viability loss with induced miR-34 in A549 – imaging, A549 dox-inducible miR-34, nuclei and caspase counts, primary screen (AID 1347080;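 active means compounds whose cell count with miR-34 switched on is under 0.7 times the count with it off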); conditions: A549 miR-34 inducible, Hoechst nuclei count, 48 h
# [9] = MELAS cybrid and Rieske KO viability enhancers – cell-based, MELAS cybrids, Rieske KO mouse fibroblasts, CellTiter-Glo, primary screen (AID 1508586;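 active means mean z-score across replicates of 1.96 or higher in either the MELAS or the Rieske mutant cell line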;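 further: z relative to plate mean and SD of compound and empty wells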); conditions: low glucose
# [10] = growth inhibition, single agent or in combination, cell-based, chromothripsis tumors, cisplatin or BGB combos (AID 1671449; in the data active means inhibition above about 80%;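 further: cells exposed for 96 hours; 0% = vehicle DMSO and 100% = killing by high DMSO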); conditions: LFS_MB_P medulloblastoma cells
# [11] = growth inhibition, single agent and combos, cell-based, chromothripsis tumors, cisplatin or BGB combos (AID 1671450; in the data active means inhibition above about 80%;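 further: cells exposed to compound for four days; 0% = vehicle DMSO and 100% = cell killing by high DMSO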); conditions: HDN33 neuroblastoma cells, stronger effect = higher value
# [12] = growth inhibition, single agents and combos, ICB984, cell-based, cisplatin or BGB combos, synergistic combos for chromothripsis tumors (AID 1671451; call rule not given here;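 further: cells exposed for 96 hours before readout; 0% = vehicle DMSO and 100% = killing by high DMSO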); conditions: ICB984 medulloblastoma cells, drug combinations, stronger effect = higher value
# [13] = growth inhibition, single agents and combos, HTB85, cell-based, BGB or cisplatin IC20 combos, synergistic combos for chromothripsis tumors (AID 1671453; in the data active means inhibition above about 80%;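 further: cells exposed for 96 hours before readout; 0% = vehicle DMSO and 100% = high DMSO killing control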); conditions: HTB85 osteosarcoma cells, drug combinations, stronger effect = higher value
# [14] = growth inhibition, MDA-MB-436, cell-based, BGB or cisplatin combos, synergistic combos for chromothripsis tumors (AID 1671458; call rule not given here;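 further: cells exposed for 96 hours; 0% = vehicle DMSO and 100% = killing by high DMSO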); conditions: MDA-MB-436 breast carcinoma growth inhibition, drug combinations, stronger effect = higher value
# [15] = BT084 cell growth, single and combined drugs, ICGC_MB145, cisplatin and BGB IC40 combos (AID 1671461; in the data active means inhibition above about 80%;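 further: cells exposed to drugs for 96 hours; 0% = vehicle DMSO and 100% = high DMSO full killing control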); conditions: BT084 medulloblastoma cells, drug combinations, stronger effect = higher value
# [16] = RCMB18 cell growth, single agent and combined, cisplatin and BGB IC40 combos (AID 1671462; in the data active means inhibition above about 80%;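 further: cells exposed to compound for four days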); conditions: RCMB18 medulloblastoma cells, stronger effect = higher value
# [17] = CRL1545 cell growth, single agent and combined, cisplatin and BGB IC20 combos (AID 1671464; in the data active means inhibition above about 80%;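 further: cells exposed to compound for 96 hours before readout; 0% = vehicle DMSO and 100% = high DMSO killing control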); conditions: CRL1545 osteosarcoma cells, stronger effect = higher value
# [18] = compounds altering HSF1 focus formation in cells – imaging, Selleck Cancer Library (AID 1347162; in the data active means plate-normalised HSF1 focus index below about 0.46); conditions: human cells, HSF1 nuclear foci imaging, at 10 µM; SSMD: measured here: HSF1 foci SSMD mean; cell count: measured here: cell number; plate-normalised HSF1 focus index: stronger effect = lower value
# [19] = stronger effect = lower value, cell number ratio, induced over uninduced
# [20] = measured here: relative caspase fold change +Dox/-Dox
# [21] = measured here: total cells with miR-34 induction, stronger effect = lower value
# [22] = measured here: total cells without miR-34 induction
# [23] = MELAS cybrid survival, CellTiter-Glo 48 h, stronger effect = higher value
# [24] = Rieske KO mouse fibroblast survival, CellTiter-Glo 72 h
# [25] = measured here: with BGB IC20 combination, at 0.5 µM
# [26] = measured here: with cisplatin IC20 combination, at 0.5 µM
compound,measurement,setting,value
C[C@@H]1C/C=C/C=C/C=C/C=C/[C@@H](O[C@@H]2O[C@H](C)[C@@H](O)[C@H](N)[C@@H]2O)C[C@@H]2O[C@](O)(C[C@@H](O)C[C@@H]3O[C@H]3/C=C/C(=O)O1)C[C@H](O)[C@H]2C(=O)O,outcome,[1],inactive
CC(O)[C@@H]1NC(=O)[C@H](CCCCN)NC(=O)[C@@H](Cc2c[nH]c3ccccc23)NC(=O)[C@H](Cc2ccccc2)NC(=O)[C@@H](NC(=O)[C@H](N)Cc2ccccc2)CSSC[C@@H](C(=O)N[C@H](CO)[C@@H](C)O)NC1=O (some centres undefined),outcome,[1],inactive
same,outcome,[2],inactive
same,outcome,[3],inactive
Cc1ccccc1C(C(=O)NC1CCCCC1)N(C(=O)CNc1ccc(C#N)cc1)c1cccc(F)c1 (centres undefined),outcome,[1],inactive
same,outcome,[2],inactive
same,outcome,[3],inactive
same,outcome,[4],inactive
same,outcome,[5],inactive
COc1cc(OC)cc(-c2ccc3ncc4ccc(=O)n(-c5ccc(N6CCNCC6)c(C(F)(F)F)c5)c4c3c2)c1,AC50,[1],16.6 µM (active)
same,AC50,[2],2.64 µM (active)
same,AC50,[3],13.2 µM (active)
COc1ccc(-c2c(-c3ccc(O)cc3O)n[nH]c2C)cc1,outcome,[1],inactive
same,outcome,[6],inactive
same,outcome,[7],inactive
same,outcome,[3],inactive
same,outcome,[5],inactive
same,fold change,[8]; [19],0.931 (inactive)
same,fold change,[8]; [20],0.724
same,cell count,[8]; [21],7090
same,cell count,[8]; [22],7620
same,z-score,[9]; [23],0.614 (inactive)
same,z-score,[9]; [24],-0.216
N#Cc1c(C2CCNCC2)cc(-c2c(O)cccc2OCC2CC2)nc1N,AC50,[1],23.5 µM (active)
same,AC50,[2],13.2 µM (active)
same,IC50,[5],20.9 µM (active)
COc1cc(C(=O)N2CCC(N3CCN(C)CC3)CC2)ccc1Nc1ncc2c(n1)N(C)c1ccccc1C(=O)N2C,AC50,[1],16.6 µM (active)
same,AC50,[2],16.6 µM (active)
same,AC50,[4],18.6 µM (active)
same,IC50,[5],20.9 µM (active)
O=C(Nc1nc2ccccc2n1CCN1CCOCC1)c1cccc([N+](=O)[O-])c1,AC50,[1],14.8 µM (active)
same,AC50,[2],10.5 µM (active)
same,outcome,[5],inactive
same,fold change,[8]; [19],0.827 (inactive)
same,fold change,[8]; [20],1.35
same,cell count,[8]; [21],5540
same,cell count,[8]; [22],6700
CCc1nc(-c2cccc(C)c2)c(-c2ccnc(NC(=O)c3ccccc3)c2)s1,outcome,[1],inactive
same,outcome,[2],inactive
same,fold change,[8]; [19],0.974 (inactive)
same,fold change,[8]; [20],0.928
same,cell count,[8]; [21],5690
same,cell count,[8]; [22],5840
same,z-score,[9]; [23],0.655 (inactive)
same,z-score,[9]; [24],0.137
Fc1ccc(CNc2ncnc3ccc(F)cc23)cc1,outcome,[1],inactive
same,outcome,[6],inactive
same,outcome,[5],inactive
C[C@H](c1ccc(F)cc1CCCC(=O)O)N(c1cc(F)ccc1F)S(=O)(=O)c1ccc(Cl)cc1,outcome,[1],inactive
same,outcome,[2],inactive
same,outcome,[3],inactive
same,outcome,[4],inactive
same,outcome,[5],inactive
CC(=O)Nc1sc2c(c1-c1nc3ccccc3s1)CNC2,AC50,[1],23.5 µM (active)
same,AC50,[2],20.9 µM (active)
same,outcome,[3],inactive
CCCn1c(=O)c2[nH]c(-c3cnn(Cc4cccc(C(F)(F)F)c4)c3)nc2n(CC)c1=O,outcome,[1],inactive
same,AC50,[7],13.2 µM (active)
same,outcome,[3],inactive
same,outcome,[5],inactive
NS(=O)(=O)c1ccc(NC2=CC(=O)c3ccccc3C2=O)cc1,outcome,[1],inactive
same,AC50,[6],5.9 µM (active)
same,AC50,[7],11.8 µM (active)
same,AC50,[3],5.9 µM (active)
same,AC50,[4],20.9 µM (active)
Cc1cn([C@@H]2O[C@H](CO)[C@@H](O)[C@@H]2F)c(=O)[nH]c1=O,outcome,[1],inactive
same,outcome,[2],inactive
same,outcome,[3],inactive
same,inhibition,"[10]; at 0.5 µM, stronger effect = higher value",-22.2% (inactive)
same,inhibition,"[10]; measured here: combination with BGB IC20, at 0.005 µM",-21.4%
same,inhibition,"[10]; measured here: combination with BGB IC40, at 0.005 µM",24.6%
same,inhibition,"[10]; measured here: combination with BGB IC40, at 0.05 µM",-36.4%
same,inhibition,"[10]; measured here: combination with cisplatin, at 0.5 µM, stronger effect = higher value",-29.1%
same,inhibition,"[10]; measured here: combination with cisplatin, at 5 µM, stronger effect = higher value",-25.8%
same,inhibition,"[11]; BGB combo, at 5 µM",-42.9%
same,inhibition,[11]; at 0.5 µM,15.9% (inactive)
same,inhibition,"[11]; cisplatin combo, at 5 µM",-14%
same,inhibition,[11]; [25],25%
same,inhibition,[11]; [26],22.2%
same,inhibition,"[11]; single agent, at 5 µM",-22.6%
same,inhibition,"[12]; BGB IC20 combo, at 0.005 µM",-11.3%
same,inhibition,"[12]; BGB IC40 combo, at 0.005 µM",-20.8%
same,inhibition,"[12]; BGB IC40 combo, at 0.05 µM",-28.4%
same,inhibition,[12]; at 0.5 µM,-27.1% (inactive)
same,inhibition,"[12]; cisplatin combo, at 0.05 µM",-35%
same,inhibition,"[12]; cisplatin combo, at 0.5 µM",-33.8%
same,inhibition,"[12]; cisplatin combo, at 5 µM",-27.5%
same,inhibition,"[12]; measured here: 5 uM single agent, at 5 µM",-20.1%
same,inhibition,[13]; at 0.5 µM,7.88% (inactive)
same,inhibition,"[13]; measured here: with BGB IC20, at 0.5 µM",40.2%
same,inhibition,"[13]; measured here: with BGB IC20, at 5 µM",-1.08%
same,inhibition,"[13]; measured here: with cisplatin IC20, at 0.5 µM",-7.9%
same,inhibition,"[13]; measured here: with cisplatin IC20, at 5 µM",-2.9%
same,inhibition,"[13]; single agent, at 5 µM",6.67%
same,inhibition,[14]; at 0.5 µM,-24.5% (inactive)
same,inhibition,"[14]; measured here: BGB combination, at 0.5 µM",-21.7%
same,inhibition,"[14]; measured here: BGB combination, at 5 µM",-19.5%
same,inhibition,"[14]; measured here: cisplatin combination, at 0.5 µM",-37.4%
same,inhibition,"[14]; measured here: cisplatin combination, at 5 µM",-37%
same,inhibition,[15]; at 0.5 µM,-12.8% (inactive)
same,inhibition,"[15]; cisplatin combination, at 0.5 µM",3.7%
same,inhibition,"[15]; cisplatin combination, at 5 µM",-127%
same,inhibition,"[15]; measured here: BGB IC40 combination 0.05 uM, at 0.05 µM",-18.9%
same,inhibition,"[15]; single agent, at 5 µM",-21.7%
same,inhibition,[16]; at 0.5 µM,-23.1% (inactive)
same,inhibition,"[16]; cisplatin combo, at 5 µM",-15.5%
same,inhibition,"[16]; measured here: BGB IC40 combination, at 0.05 µM",-13.9%
same,inhibition,"[16]; measured here: combination with cisplatin, at 0.5 µM",-19%
same,inhibition,"[16]; single agent, at 5 µM",-12.7%
same,inhibition,[17]; at 0.5 µM,12.7% (inactive)
same,inhibition,[17]; [25],6.33%
same,inhibition,[17]; [26],14.6%
same,inhibition,"[17]; single agent, at 0.05 µM",-20.4%
same,inhibition,"[17]; single agent, at 5 µM",5.83%
O=c1[nH]c(=O)n([C@H]2C[C@H](O)[C@@H](CO)O2)cc1/C=C/Br,outcome,[1],inactive
same,outcome,[2],inactive
same,outcome,[3],inactive
C=CC(=O)Nc1cccc(Nc2nc(NC3CCC(N(C)C)CC3)nc3c2ncn3C(C)C)c1 (centres undefined),AC50,[1],0.187 µM (active)
same,AC50,[2],0.0235 µM (active)
Nc1nc(N)c(N=O)c(OCC2CCCCC2)n1,AC50,[1],14.8 µM (active)
same,AC50,[2],4.69 µM (active)
same,AC50,[3],14.8 µM (active)
same,IC50,[5],14.8 µM (active)
same,fold change,[8]; [19],0.992 (inactive) and 0.824 (inactive)
same,fold change,[8]; [20],0.923 and 0.352
same,cell count,[8]; [21],8650 and 6730
same,cell count,[8]; [22],8720 and 8160
same,SSMD,[18],2.32
same,cell count,[18],6960
same,plate-normalised HSF1 focus index,[18],1.14 (inactive)
same,z-score,[9]; [23],-0.213 (inactive)
same,z-score,[9]; [24],-2.45
c1ccc(CNc2nc(N3CCOc4ccccc43)nc3c2CCCC3)cc1,outcome,[1],inactive
same,AC50,[6],16.6 µM (active)
Nc1ncnc2c1c(-c1cccc(OCc3ccccc3)c1)cn2C1CC(CN2CCC2)C1 (centres undefined),AC50,[1],11.8 µM (active)
same,AC50,[6],0.525 µM (active)
same,AC50,[7],0.417 µM (active)
same,AC50,[3],2.96 µM (active)
same,AC50,[4],6.61 µM (active)
same,fold change,[8]; [19],1.02 (inactive)
same,fold change,[8]; [20],0.834
same,cell count,[8]; [21],2880
same,cell count,[8]; [22],2830
same,z-score,[9]; [23],-0.54 (inactive)
same,z-score,[9]; [24],-0.0242
CC(C)(C)NC(=O)Nc1cccc(Nc2ncc(F)c(NC(C)(C)CO)n2)c1,outcome,[1],inactive
same,outcome,[6],inactive
same,AC50,[7],4.68 µM (active)
same,outcome,[3],inactive
